# Inconclusive results are not listed. Entries that show only a call come without a potency. Calls of active or inactive are those of the source. Calls come from the whole dose curve; as a rule, active = well fitted inhibition curve with a large enough effect; inconclusive = small, poorly fitted or top-dose-only effect; inactive = flat fitted curve, though single readings scatter.
# Target: Voltage-gated inwardly rectifying potassium channel KCNH2 (Homo sapiens) (UniProt Q12809)
# Assay: qHTS Assay for Small Molecule Inhibitors of the Human hERG Channel Activity (AID 588834);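 note: lower thallium flux fluorescence means stronger hERG block; nearly all actives have a fitted effect of over 50% in size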
# Settings: U2OS BacMam hERG, FluxOR thallium flux fluorescence; series mostly up to 92.2 µM
# Source text: NIH Chemical Genomics Center [NCGC]
# National Institutes of Environmental Health Sciences [NIEHS]
# National Toxicology Program [NTP]
# We have developed a 1536-well cell-based assay for quantitative high throughput screening (qHTS) to determine in vitro hERG channel blockage as a measure of cardio toxicity with small molecules. This particular assay uses the U2OS cell line which is derived from human osteosarcoma.
# NCGC Assay Protocol Summary:
# HERG assay (FluxORTM thallium flux assay) was initially developed by Invitrogen/Molecular Probes, and then miniaturized into 1536-well plate in a homogeneous format by NCGC. This assay measures the activity of potassium channel using thallium dye (FluxOR) flux as surrogate measurement for potassium into the cells with a FDSS-7000 kinetic plate reader (Hamamatsu Corp., Hamamatsu City, Japan). The hERG ion channel is transduced into mammalian cells (U2OS) using a baculovirus (Bacmam) construct harboring the hERG K+ ion channel. So far we screened LOPAC1280 library (Sigma), the NTP collection of 1408 compounds, and the NCGC Pharmaceutical Collection (NPC), in which many well defined HERG blockers are present. The rank order potencies of many of these compounds are similar to that of other HERG assays (membrane potential, Rb+ flux, patch clamp, etc). This quick and homogeneous assay is also found to be sensitive, specific, and robust.
# Using the FluxORTM thallium flux assay, the activity of potassium channel using thallium dye (FluxOR) flux as surrogate measurement for potassium into the cells was measured in the U2OS cell line transduced with hERG K+ ion channel using a baculovirus (Bacmam) using Opti-MEM medium (Invitrogen) containing 2% fetal calf serum (FCS, HyCone) following loading buffer addition, compound treatment for around 10 minutes and finally adding stimulation buffer. The assay was performed in black clear Kalypsys 1536-well plates. In the screen, Astemizole was used as positive controls. Library compounds were measured for their ability to cause hERG channel blockage in the cell line, as reflected by a decrease in fluorescence intensity, in a concentration-dependent manner. […] AC50 values were determined from concentration-response data modeled with the standard Hill equation.
# qHTS protocol for hERG-U2OS cellular assay
# [Step] [Parameter] [Value] [Description]
# 1. Day 1: Replace medium in 70-80% confluent T225 flask with 2.5 mL of hERG-BacMam virus plus 12.5 mL of phosphate buffered saline (PBS) (corresponding roughly to a multiplicity of infection ratio of 100 virus particles/cell)
# 2. Incubation: 4 hrs @ room Temperature in Dark
# 3. Reagent; Remove virus; wash once with 25 ml DPBS
# 4. Reagent; 35 ml culture medium
# 5. Incubation; 37 °C overnight
# 6. Day2: Reagent; 3 uL; 2000 U2OS cells/well
# 7. Time; 4 hr; 37 °C incubation
# 8. Loading buffer; 1 uL; 0.7X;
# 9. Incubation: 1hr @ RT in Dark.
# 12. Time; 10min; 37 °C incubation
# 13. Read fluorescence Intensity on FDSS for 10 Sec with 1 sec interval
# 14. Reagent; 1 uL; stimulation buffer
# 15. Read fluorescence Intensity on FDSS for 2 min with 1 sec interval
# 16. Detection; Fluorescence Intensity; FDSS
# Potency is the fitted concentration of half-maximal effect.
# Voltage-gated inwardly rectifying potassium channel KCNH2 (Homo sapiens), sequence (Q12809 whole entry, looked up): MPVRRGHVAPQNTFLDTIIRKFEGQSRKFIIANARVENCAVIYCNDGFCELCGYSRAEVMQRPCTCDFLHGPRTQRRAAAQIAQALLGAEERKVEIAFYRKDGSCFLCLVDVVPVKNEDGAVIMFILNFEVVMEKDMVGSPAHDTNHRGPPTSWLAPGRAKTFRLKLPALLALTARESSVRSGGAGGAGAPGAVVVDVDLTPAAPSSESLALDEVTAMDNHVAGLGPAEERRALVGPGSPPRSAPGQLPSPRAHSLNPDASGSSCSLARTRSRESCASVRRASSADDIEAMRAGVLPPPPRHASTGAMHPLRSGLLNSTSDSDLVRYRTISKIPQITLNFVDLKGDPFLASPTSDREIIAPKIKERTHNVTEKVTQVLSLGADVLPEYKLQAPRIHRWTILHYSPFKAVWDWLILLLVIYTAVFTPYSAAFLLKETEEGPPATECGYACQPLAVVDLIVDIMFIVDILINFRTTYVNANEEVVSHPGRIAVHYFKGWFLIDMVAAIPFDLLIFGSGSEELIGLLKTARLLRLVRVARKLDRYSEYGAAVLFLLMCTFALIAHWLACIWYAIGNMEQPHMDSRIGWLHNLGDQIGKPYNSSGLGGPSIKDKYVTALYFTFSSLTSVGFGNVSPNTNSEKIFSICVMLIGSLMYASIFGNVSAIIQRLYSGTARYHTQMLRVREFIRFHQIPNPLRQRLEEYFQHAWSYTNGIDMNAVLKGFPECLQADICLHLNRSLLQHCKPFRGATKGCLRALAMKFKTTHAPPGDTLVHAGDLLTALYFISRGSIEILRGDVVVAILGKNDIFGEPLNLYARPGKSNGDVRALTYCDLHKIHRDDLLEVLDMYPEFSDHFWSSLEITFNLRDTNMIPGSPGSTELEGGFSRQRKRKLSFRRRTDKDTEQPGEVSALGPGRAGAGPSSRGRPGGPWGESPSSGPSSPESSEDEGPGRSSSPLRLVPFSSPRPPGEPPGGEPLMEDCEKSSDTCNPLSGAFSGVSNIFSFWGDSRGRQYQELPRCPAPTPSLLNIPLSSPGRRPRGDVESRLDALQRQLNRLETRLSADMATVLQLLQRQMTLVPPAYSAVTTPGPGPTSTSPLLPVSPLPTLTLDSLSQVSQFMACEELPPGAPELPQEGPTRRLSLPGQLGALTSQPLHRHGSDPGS
row,Structure (SMILES),Potency
1,O=[N+]([O-])c1ccc(-c2nc(-c3ccc(F)cc3)c(-c3ccncc3)[nH]2)cc1,8.91 µM (active)
2,Nc1ccc2cc3ccc(N)cc3nc2c1,12.6 µM (active)
3,O=C1NC(c2cccc([N+](=O)[O-])c2)=CCN1c1ccccc1O,inactive
4,COc1cccc2c1[C@@H]1CN(CCCCn3c(=O)[nH]c4c(sc5ncc(-c6ccccc6)nc54)c3=O)C[C@@H]1CO2,5.01 µM (active)
5,NC(N)=NCCCCN=C(N)N,inactive
6,Oc1ccccc1,inactive
7,CN(C)c1cc2c(Nc3ccc4c(cnn4Cc4ccccc4)c3)ncnc2cn1,inactive
8,CC(=O)OC/C=C(C)/C=C/C=C(C)/C=C/C1=C(C)CCCC1(C)C,inactive
9,CN1CCC(Nc2ncc3ncnc(Nc4ccc(F)c(Cl)c4)c3n2)CC1,12.6 µM (active)
10,c1ccc2occc2c1,inactive
11,O=C(NO)c1ccccc1,inactive
12,Cn1cnc2c(NCc3ccccc3)nc(NCCO)nc21,inactive
13,COc1cc(C=O)ccc1O,inactive
14,C[C@]12CCC(=O)C=C1CC[C@@H]1[C@@H]2[C@@H](O)C[C@@]2(C)[C@H]1CC[C@]2(O)C(=O)COC(=O)CCC(=O)O,inactive
15,CN1CCCN(C(c2ccccc2)c2ccc(Cl)cc2)CC1 (centres undefined),8.91 µM (active)
16,Brc1ccc([C@H]2CN3CCSC3=N2)cc1,11.2 µM (active)
17,CC(C)(C)c1ccc(O)c(O)c1,inactive

row,Structure (SMILES),Potency
1,C1=CC2C3C=CC(C3)C2C1 (centres undefined),inactive
2,Cc1ccc(O)cc1,inactive
3,Nc1ncnc2nc[nH]c12,inactive
4,OCc1c[nH]c2ccccc12,inactive
5,Nc1ccc(O)cc1,inactive
6,C[N+](C)(C)CCO,inactive
7,COc1ccccc1N1CCN(CCN2C(=O)CC3(CCCC3)CC2=O)CC1,1.12 µM (active)
8,CCCCC(CC)COC(=O)c1ccccc1C(=O)O (centres undefined),inactive
9,CCCCCCCCCCCCCCCC[N+](C)(C)Cc1ccccc1,22.4 µM (active)
10,Nc1c2ccccc2nc2ccccc12,inactive
11,CCCC(=O)c1cc(O)c(O)cc1O,inactive
12,CC(NCCC(c1ccccc1)c1ccccc1)c1ccccc1 (centres undefined),2.24 µM (active)
13,Nc1cccc2c(N)cccc12,inactive
14,O=S(=O)(O)c1ccc2nc(-c3ccccc3)[nH]c2c1,inactive
15,CC(C)C(C)(C)C(C)(C)C(C)(C)S,inactive
16,CC(C)N(CCC(=O)c1ccc2ccccc2c1)Cc1ccccc1,3.16 µM (active)
17,O=[N+]([O-])c1ccc(O)c2ncccc12,inactive
